ELG1 DNA repair: ELG1-dependent DNA repair inhibition; HEK293T ELG1-luciferase reporter, luminescence, 16 h; DNA damage induced by 5-fluorouridine; Potency, µM (series often up to 46.1 µM), inactives show at the highest dose activity change, negative = inhibition, actives largely listed as inhibitors; 330,000 compounds, 2.3% hits; note: potency is the fitted concentration of half-maximal effect; nearly all actives have a fitted effect of over 55% in size
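DMSO vehicle served as the neutral condition. Each well held 2,000 cells given 5-fluorouridine plus compound; after 16 hr at 37 °C/5% CO2, ONE-Glo was added and luciferase measured 30 min later.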
IL1B secr inh: blocks inflammasome-driven IL-1 beta release; THP-1 LPS/ATP IL-1B secretion, AlphaLISA, 16 h; stronger effect = lower value; activity change, % at 57.5 µM; 360,000 compounds, 4.7% hits; AID 743279; in the data active = activity change below about -50%; inconclusive = mostly about -30% to -49%
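Secreted IL-1B measured by AlphaLISA bead assay after 16 h compound exposure of THP-1 cells; compounds (final up to 57.5 uM) added 1 h before LPS (250 ng/mL) and ATP (1.25 mM) stimulation; lower signal means less secretion.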
HT1080-NT tox: kills 2HG-producing HT-1080-NT fibrosarcoma cells; HT-1080-NT fibrosarcoma viability, CellTiter-Glo ATP luminescence, 48 h; Potency, µM (highest dose often 46.1 µM), for inactives: at the highest dose activity, negative = less viability, actives largely listed as cytotoxic; 360,000 compounds, 1.6% hits;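 note: NT is the 2HG producing partner of a matched IDH1 knockdown line; potency is the fitted concentration of half-maximal effect; 0% = DMSO-treated cells and -100% = media-only wells without cells; nearly all actives have a fitted effect of over 55% in size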
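Compounds were tested in concentration-response format on HT-1080-NT cells for 48 hours at 37 degrees C. Cell viability came from CellTiter-Glo luminescence; curves were classified by r2, response magnitude and activity.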
TDP1 cell noCPT: qHTS for Inhibitors of human tyrosyl-DNA phosphodiesterase 1 (TDP1): qHTS in cells in absence of CPT | Potency, µM (doses to about 46.2 µM), for inactives: top-dose activity change, negative = growth inhibition, usual class: inhibitors | DT40 Tdp1-/- hTDP1 cells, no CPT, ATP luminescence, 48 h | 420,000 compounds, 15% hits; note: potency is the fitted concentration of half-maximal effect; nearly all actives have a fitted effect of over 55% in size
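Luminescent ATP content (CellTiter-Glo) served as the growth readout. Knockout chicken DT40 cells expressing human TDP1 were exposed to compounds without camptothecin for a minimum 48 hr at 37 °C.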
DT40 TDP1 CPT: growth inhibition of DT40 Tdp1-/-;hTDP1 cells with camptothecin (screen for TDP1 inhibitors); chicken DT40 Tdp1-/-;hTDP1 cells + 20 nM CPT, ATP luminescence, 48 h; Potency, µM (doses to about 46.2 µM), for inactives: at the highest dose activity change, negative = growth inhibition, most hits filed as inhibitors; 420,000 compounds, 12% hits; AID 686979; note: potency is the fitted concentration of half-maximal effect; nearly all actives have a fitted effect of over 55% in size
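Cell growth measured by CellTiter-Glo luminescence after a minimum 48 h, 37 C compound exposure with 20 nM CPT in Tdp1-knockout DT40 cells stably expressing hTDP1, seeded 400/well; qHTS titration format.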
HT1080 IDH1KD tx: toxicity to HT-1080 IDH1 knockdown cells (counter line) | Potency, µM (doses to about 46.1 µM), for the others: at the highest dose activity, negative = toxicity, actives largely listed as cytotoxic | AID 686971 | 360,000 compounds, 2% hits | HT-1080 IDH1 knockdown viability, ATP luminescence, 48 h;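 note: potency is the fitted concentration of half-maximal effect; 0% = DMSO wells and -100% = cell-free medium wells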
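Cytotoxicity counter-line: IDH1KD HT-1080, 48 h, CellTiter-Glo. Curves classed by r2, magnitude and activity.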
* marks the source's active call; other numbers are inactive results; [ ] = another dose, or the depositor's remark. This is a sample that favours compounds with a hit; in the whole collection about 19% have one here. Unless noted, calls come from the whole dose curve; as a rule, active = well fitted curve in the direction sought with a large enough effect; inconclusive = small, poorly fitted or top-dose-only effect, or another doubt; inactive = no such curve, though single readings can be large; an effect the other way counts as inactive or inconclusive. Unless noted, % is set by controls: 0 for no effect and ±100 for the full control effect.

How did COc1cc(C2C(C#N)=C(N)N(c3ccc(F)cc3)C3=C2S(=O)(=O)CC3)ccc1O (centres undefined) do in these assays?
ELG1 DNA repair: -3%; IL1B secr inh: -22; HT1080-NT tox: -1%; TDP1 cell noCPT: inconclusive; DT40 TDP1 CPT: 13µM*; HT1080 IDH1KD tx: 30%

How did CCOC(=O)c1ccc(S(=O)(=O)Nc2cc(S(=O)(=O)Nc3ccc(OC)cc3)ccc2O)cc1 do in these assays?
ELG1 DNA repair: 3%; IL1B secr inh: 16; HT1080-NT tox: 0%; TDP1 cell noCPT: -3%; DT40 TDP1 CPT: -3%; HT1080 IDH1KD tx: 6%

How did COC(=O)NCc1c(C)nn(-c2ccccc2)c1-n1cccc1 do in these assays?
TDP1 cell noCPT: inconclusive; DT40 TDP1 CPT: -8%

How did Cc1cc(OCC(=O)N(C)Cc2ccccc2)ccc1Br do in these assays?
ELG1 DNA repair: inconclusive; IL1B secr inh: 7; HT1080-NT tox: 14%; TDP1 cell noCPT: 23µM*; DT40 TDP1 CPT: inconclusive; HT1080 IDH1KD tx: 0%

Results for COc1ccc(-n2cnc3c(sc4nccc(N(C)C)c43)c2=O)cc1 ?
ELG1 DNA repair: inconclusive; IL1B secr inh: 0; HT1080-NT tox: -4%; TDP1 cell noCPT: inconclusive; DT40 TDP1 CPT: -27%; HT1080 IDH1KD tx: 0%

How did Cc1cccc(OCC(=O)Nc2ccncc2)c1 do in these assays?
IL1B secr inh: 54; HT1080-NT tox: -16%; TDP1 cell noCPT: inconclusive; DT40 TDP1 CPT: 4%; HT1080 IDH1KD tx: -1%

How did CCOC(=O)c1c(C)c(-c2ccccc2)n(CC(=O)Nc2cccc(C)c2C)c1C do in these assays?
TDP1 cell noCPT: 15µM*; DT40 TDP1 CPT: 13µM*

What do the screens show for `O=C(CCc1ccccc1)NNC(=O)Nc1cccc(Cl)c1`?
ELG1 DNA repair: -15%; IL1B secr inh: 28; HT1080-NT tox: -11%; TDP1 cell noCPT: 0%; DT40 TDP1 CPT: -20%; HT1080 IDH1KD tx: -1%

Results for O=c1c(-c2cccc(F)c2)nc2cncnc2n1-c1ccccc1 ?
TDP1 cell noCPT: 0%; DT40 TDP1 CPT: 1%

How did Cc1ccc2c(=O)cc(C(=O)Nc3c(C(=O)c4ccccc4)oc4ccccc34)oc2c1C do in these assays?
TDP1 cell noCPT: -11%; DT40 TDP1 CPT: -9%

What do the screens show for `c1ccc2c(c1)nc(Nc1ccc3c(c1)OCO3)c1nnnn12`?
ELG1 DNA repair: inconclusive; IL1B secr inh: -12; HT1080-NT tox: -30%; TDP1 cell noCPT: 16µM*; DT40 TDP1 CPT: inconclusive; HT1080 IDH1KD tx: inconclusive

Results for COc1ccccc1-c1cc(C(=O)N2CCN(c3ccccc3)CC2)no1 ?
ELG1 DNA repair: 0%; IL1B secr inh: 20; HT1080-NT tox: 8%; TDP1 cell noCPT: -13%; DT40 TDP1 CPT: inconclusive; HT1080 IDH1KD tx: -10%

What do the screens show for `COCCCNC(=O)CC1C[C@H](C(=O)N(C(C)C)C(C)C)[C@@]2(C)c3[nH]c4ccccc4c3CCN2C1=O` (some centres undefined)?
ELG1 DNA repair: 2%; IL1B secr inh: -2; HT1080-NT tox: 7%; TDP1 cell noCPT: inconclusive; DT40 TDP1 CPT: -38%; HT1080 IDH1KD tx: 20%

Results for NCC1O[C@@H](OC2C(N)C[C@H](N)[C@@H](O[C@H]3OC(CO)C(O)C(N)C3O)C2O)C(O)C(O)C1O (some centres undefined) ?
TDP1 cell noCPT: -3%; DT40 TDP1 CPT: 18%

What do the screens show for `O=C(Cc1ccccc1)Nc1ccccc1N1CCN(c2ccccc2)CC1`?
ELG1 DNA repair: inconclusive; IL1B secr inh: inconclusive; HT1080-NT tox: -3%; TDP1 cell noCPT: inconclusive; DT40 TDP1 CPT: inconclusive; HT1080 IDH1KD tx: 0%

Results for Nc1ccc2oc(C3CCCCC3)nc2c1 ?
ELG1 DNA repair: inconclusive; IL1B secr inh: -17; HT1080-NT tox: 2%; TDP1 cell noCPT: 3%; DT40 TDP1 CPT: -12%; HT1080 IDH1KD tx: 0%

How did COc1ccc(C2Nc3ccc(NC(C)=O)cc3C(=O)N2Cc2cccc(Cl)c2)cc1COc1ccc(NC(C)=O)cc1 (centres undefined) do in these assays?
HT1080-NT tox: 0%; TDP1 cell noCPT: 10µM*; DT40 TDP1 CPT: 13µM*; HT1080 IDH1KD tx: 3%

Results for O=C(NCCc1ccccc1)c1cccc(NC(=O)C2CCCC2)c1 ?
IL1B secr inh: -24; HT1080-NT tox: 2%; TDP1 cell noCPT: -18%; DT40 TDP1 CPT: -6%; HT1080 IDH1KD tx: 0%

What do the screens show for `CC(C)(C)OC(=O)NC(CNCc1ccccc1)Cc1ccccc1` (centres undefined)?
ELG1 DNA repair: -2%; IL1B secr inh: -7; HT1080-NT tox: -3%; TDP1 cell noCPT: inconclusive; DT40 TDP1 CPT: 13µM*; HT1080 IDH1KD tx: -1%

What do the screens show for `O=C(COC(=O)c1cc(S(=O)(=O)N2CCCCC2)ccc1N1CCOCC1)c1ccc(F)cc1`?
ELG1 DNA repair: 10µM*; IL1B secr inh: inconclusive; HT1080-NT tox: 0%; TDP1 cell noCPT: -21%; DT40 TDP1 CPT: 6%; HT1080 IDH1KD tx: 2%

How did COc1ccccc1-c1noc(-c2ccc(N3CCOCC3)c([N+](=O)[O-])c2)n1 do in these assays?
TDP1 cell noCPT: 13µM*; DT40 TDP1 CPT: 21µM*

Results for CN(C)C(=O)c1cccc(-c2cccc3nccn23)c1 ?
IL1B secr inh: 54; HT1080-NT tox: 4%; TDP1 cell noCPT: inconclusive; DT40 TDP1 CPT: inconclusive; HT1080 IDH1KD tx: 20%

Results for Cc1c(C)n2c(SCC(=O)N3CCN(c4ccccc4)CC3)nnc2[nH]c1=O ?
ELG1 DNA repair: 17%; IL1B secr inh: 3; HT1080-NT tox: 5%; TDP1 cell noCPT: 23%; DT40 TDP1 CPT: -22%; HT1080 IDH1KD tx: 3%

How did Clc1cccc(/C=N/Nc2nc(Cl)nc3ccccc23)c1 do in these assays?
ELG1 DNA repair: inconclusive; IL1B secr inh: -17; HT1080-NT tox: 2%; TDP1 cell noCPT: inconclusive; DT40 TDP1 CPT: 23µM*; HT1080 IDH1KD tx: -2%

Results for COc1ccc(/C=C/C(=O)c2ccc(NC(=O)c3cccs3)cc2)cc1OC ?
ELG1 DNA repair: inconclusive; IL1B secr inh: -66*; HT1080-NT tox: inconclusive; TDP1 cell noCPT: 23µM*; DT40 TDP1 CPT: 18µM*; HT1080 IDH1KD tx: -26%

How did CS(=O)(=O)NCCCc1ccccc1 do in these assays?
ELG1 DNA repair: 0%; IL1B secr inh: 7; HT1080-NT tox: 6%; TDP1 cell noCPT: 2%; DT40 TDP1 CPT: 4%; HT1080 IDH1KD tx: 7%

How did CCc1cccc(C)c1NC(=O)c1cnn(-c2ccc(OC)cc2)c1C1CCN(C(=O)OC(C)(C)C)CC1 do in these assays?
TDP1 cell noCPT: 18µM*; DT40 TDP1 CPT: 18µM*

What do the screens show for `C=CCNCCCCOc1ccccc1-c1ccccc1`?
ELG1 DNA repair: -9%; IL1B secr inh: -85*; HT1080-NT tox: inconclusive; TDP1 cell noCPT: inconclusive; DT40 TDP1 CPT: inconclusive; HT1080 IDH1KD tx: inconclusive
